High-throughput results as filed in PubChem BioAssay.
Shown are actives, neighbours in structure and some others; about 1.6% of the full set was active somewhere.
KCNQ2 block: blocks the rat KCNQ2 potassium channel. O88943. CHO-K1 KCNQ2, FluxOR thallium flux, 20 min; hits give low values. B-score at 10 µM. 310,000 tested, 1.1% active. AID 2156;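 active means fluorescence ratio B-score at most minus 3 library SDs, with starting brightness B-score within 2 library SDs, cut at about -5.5 in these data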
KCNQ2 pot: potentiators of rat KCNQ2 potassium channel | 310,000 tested, 0.54% active | O88943 | B-score at 10 µM | CHO-K1 KCNQ2, FluxOR thallium flux fluorescence; hits give high values;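 active means fluorescence ratio B-score at least 3 SD of library B-scores, with initial fluorescence B-score within 3 of them, cut at about 5.3 in these data; same plate scores as AID 2156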;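 further: B-score of peak minus minimum over baseline fluorescence ratio after K+ and Tl+ stimulus; positive B-score means potentiation of KCNQ2 with more thallium influx and brighter signal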
A number is an active result; n = inactive; x = no result shown.

SMILES	KCNQ2 block	KCNQ2 pot
Cc1ccc2nc(SCC(=O)Nc3ccc4c(c3)OCO4)nc(=O)n2c1	n	n
O=C(Nc1ccc(S(=O)(=O)Nc2ncccn2)cc1)c1ccccc1NS(=O)(=O)c1ccc(Cl)cc1	n	n
COc1ccc(N2CCN(c3oc(COc4ccc(Cl)cc4Cl)nc3C#N)CC2)cc1	n	n
CCCCC(C(=O)NC1CCCC1)N(Cc1ccco1)C(=O)Cn1nnc(-c2ccc(F)cc2)n1 (centres undefined)	-7.24	n
CC(NC(=O)COc1ccccc1F)C1CC2CCC1C2 (centres undefined)	-5.98	n
O=C(CNc1n[nH]c(=O)[nH]c1=O)N/N=C/C1CC=CCC1 (centres undefined)	n	n
O=C(Nc1ncccn1)c1cc(-c2cccc(Br)c2)nc2ccccc12	n	x
O=C(O)c1cc(-c2cccnc2)nc2ccc(Br)cc12	n	n
C[n+]1c2n(c3ccccc31)N=C(c1cc(C(C)(C)C)c(O)c(C(C)(C)C)c1)CS2	-6.64	n
O=C(N/N=C/c1cccc(Oc2ccccc2)c1)c1cccc(Br)c1	n	x
O=C(CCCn1c(=O)[nH]c2cc(Cl)ccc2c1=O)NCCCN1CCN(c2ccc(F)cc2)CC1	n	n
Cc1ccc2c(c1)N(C(=O)CCC(=O)NCc1cccc(Cl)c1)CC(C)O2 (centres undefined)	-5.69	n
Cc1ccc2c(c1)CCCN2C(=O)CSc1ccccc1	n	x
Cc1cccc(N2CCN(C(=O)C3(S(=O)(=O)c4ccc(Cl)cc4)CC3)CC2)c1C	-6.2	n
COC(=O)c1ccc(COC(=O)c2ccc(N(C)C)cc2)cc1	n	x
CCOC(=O)c1ccc(Cl)c(S(=O)(=O)N2CCCC2)c1	n	n
COc1cc(C(=O)OCC(C)=O)cc(NC(=O)c2ccco2)c1OC	n	x
Cc1cc(N/N=C/c2cccc([N+](=O)[O-])c2)nc(-n2nc(C)cc2C)n1	n	n
CC(C(=O)Nc1ccon1)N1C(=O)c2ccccc2S1(=O)=O (centres undefined)	n	x
CCN1CCN(CCCNC(=O)c2ccc(NC(=O)C3=C(C)OCCS3)cc2)CC1	n	x
CCOC(=O)c1c(NC(=S)NCCc2ccccc2)sc2c1CC(C(C)C)OC2 (centres undefined)	n	7.5
C=C1CCN([C@@H](Cc2ccccc2)C(=O)NCc2ccc(Cl)c(Cl)c2)S(=O)(=O)c2ccccc21	-6.18	n
CC1=Nc2nc(N3CCCCCC3)c(C#N)c3c4c(nc(c23)N1)N(c1ccc2ccccc2c1)C(=O)C4	n	n
O=C(/C=C/c1ccc([N+](=O)[O-])cc1)c1ccco1	-7.3	n
Cn1c(Cc2nc(-c3cnccn3)no2)nnc1SCC(=O)Nc1ccccc1	n	x
SMILES	KCNQ2 block	KCNQ2 pot
O=C(O)COc1c(-c2ccco2)oc2ccccc2c1=O	n	n
C=CCn1nnc2sc3c(c2c1=O)CCC(C)C3 (centres undefined)	n	n
Cc1ccc(S(=O)(=O)n2c(C)nc3ccccc32)cc1	-7.3	n
CCOC(=O)c1c(-c2ccc(C)o2)csc1N	n	x
COc1cc(C)c(S(=O)(=O)NOCc2ccc([N+](=O)[O-])cc2)c(C)c1C	n	n
O=C(c1ccc(COc2ccccc2Cl)o1)N1CCN(c2ccccc2)CC1	-6.04	n
COc1cccc(C(=O)NN/C(C)=C/C(=O)C(F)(F)C(F)(F)C(F)(F)F)c1	n	8.5
CCN(C(=O)/C=C/c1ccc2c(c1)OCO2)c1ccccc1	-6	n
O=C(O)c1cnn(-c2nc(-c3cccc(F)c3)cs2)c1C(F)(F)F	n	n
COc1ccccc1CNc1cc(CSc2ccc(Cl)cc2)nc(C)n1	-6.1	n
COc1ccc(NC(=O)N(Cc2cccnc2)Cc2ccccc2Cl)c(OC)c1	-5.8	n
COc1ccc([N+](=O)[O-])cc1NC(=O)C(C)OC(=O)c1cccnc1 (centres undefined)	n	n
Cc1ccc2c(c1)-c1ncc(C(=O)c3cc(Br)ccc3O)cc1CO2	-7.43	n
O=C(NNC1=C(C(=O)C(F)(F)F)CCC1)c1ccc(Br)cc1	n	n
O=c1c2cnn(-c3ccccc3)c2nc(-c2cccs2)n1-c1cccc(Cl)c1	-7.5	n
O=C(Nc1ncccc1O)c1ccc2c(c1)OCCO2	n	x
COC(=O)N/N=C/c1cc(Br)ccc1O	n	x
O=C(COc1cccc(C(F)(F)F)c1)NCC(c1ccco1)N1CCCCC1 (centres undefined)	-5.6	n
COc1ccc(-c2csc(NCc3ccco3)n2)cc1C	n	x
COc1ccc(CNC(=O)c2csnn2)cc1	n	x
Cc1cc(C)c(NC(=O)CNC(=O)CSc2nnc(N)s2)c(C)c1	n	n
CN1C(=O)/C(=C/c2ccccc2Cl)Sc2ccc(C(=O)NCc3cccnc3)cc21	n	x
Cc1ccc(S(=O)(=O)NC2c3cccc4cccc(c34)C2Sc2ncccn2)cc1 (centres undefined)	-7	n
Cc1ccc(OC(=O)C2CCN(C(=O)c3ccccc3C)CC2)c(Br)c1	n	x
Cc1ccc2c(c1)C(c1ccccc1)N(C(=O)CC(C)C)CC(=O)N2 (centres undefined)	n	n
SMILES	KCNQ2 block	KCNQ2 pot
CCCOC(=O)c1ccc(Oc2c(-c3ccc(OCC)cc3O)n[nH]c2C)cc1	n	x
COc1ccccc1NC(=O)CN(Cc1ccco1)C(=O)c1ccc(=O)[nH]c1	n	x
CCN(CC(=O)Nc1ccc(NC(C)=O)cc1)C(=O)/C=C/c1c(C)nn(-c2ccc(F)cc2)c1C	n	x
COc1ccccc1CCNC(C)CCc1ccc(O)cc1 (centres undefined)	n	x
Cc1nn(C)cc1S(=O)(=O)N1CCN(c2ccccc2F)CC1	n	n
NC(=O)c1ccsc1NC(=O)COC(=O)c1nc(Cl)ccc1Cl	n	n
O=C(Nc1nccs1)c1ccc2ccccc2c1	n	n
Cc1ccc2nccc(C(=O)N3CCCC(N4CCN(c5ccc(F)cc5)CC4)C3)c2c1 (centres undefined)	-6.5	n
COc1ccc(CC(=O)N2CCCC2)c(OC)c1	n	x
CCC(C)NC(=O)CCSCCC(=O)NC(C)CC (centres undefined)	n	x
O=C(NNC(=S)NC(=O)c1sc2ccccc2c1Cl)c1ccc(Cl)cc1	n	13.3
C=CC[C@H]1CC(C)=C[C@H](CC=C)N1C(=O)c1cc(COc2ccccc2SC)on1	-5.57	n
O=C1/C(=C/c2cccc3ccccc23)CCCc2ccccc21	-6.64	n
Cc1ccc(-c2nn(-c3ccccc3)cc2CO)cc1	n	x
Cn1c(CNC(=O)CCNC(=O)c2ccc(F)c(F)c2)cc(=O)n(C)c1=O	n	n
COc1cccc(/C=N/Nc2ncnc3scc(-c4ccccc4)c23)c1OC	-6	n
COC(=O)C(NC(C)=O)(Nc1nc(C)cs1)C(F)(F)F (centres undefined)	n	x
O=C(CSc1nnc(Cc2ccccc2)n1Cc1ccco1)NC12CC3CC(CC(C3)C1)C2	-7.7	n
Cc1ccc(S(=O)(=O)/N=C(/c2ccc(F)cc2)N2CCCCC2)cc1	n	x
COc1ccc(C)c(-n2c(N)cc(=O)n(Cc3ccccc3)c2=O)c1	n	x
CCN(CCCNC(=O)CCCN1C(=O)COc2ccc(C)cc21)c1cccc(C)c1	-6.3	n
O=C1[C@@H]2CSCN2C(=O)CN1Cc1c(F)cccc1Cl	n	x
